This passage reports growth sensitivity score results from the supplement of paper PMC3414501.

Counter-ions that a name gives are not always drawn.

The subject of one assay is S. cerevisiae AD1-9 (efflux-pump deficient), vegetative growth in YPD. In words: growth sensitivity score (doubling time z-score vs DMSO controls); higher = slower growth, strongly negative scores also mark growth inhibition (complete suppression), active = hit call of the paper. The method in brief: (§1)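 Yeast (Saccharomyces cerevisiae BY4741 and AD1-9) was grown in rich medium in microtiter plates from a starting OD600 of 0.065, with optical density read every 15 min over 24 hours. The growth sensitivity score was the difference between compound and solvent-only means, divided by the solvent-only standard deviation. Every experiment had eight solvent-only wells.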
On to `Cc1ccsc1C(=CCCN1CCC[C@@H](C(=O)O)C1)c1sccc1C` [Tiagabine hydrochloride] (stock concentration (mM, diluted 1:100): 9.1), for which the growth sensitivity score is 0.07 (inactive).
Still for that read-out and setting: the figure for `COc1cc(-c2ccc(=O)[nH]n2)ccc1OC(F)F` [Zardaverine] (stock concentration (mM, diluted 1:100): 11.7) is 2.67 (active); for `Cc1nc(=O)c2cc(CN(C)c3ccc(C(=O)N[C@@H](CCC(=O)O)C(=O)O)s3)ccc2[nH]1` [Raltitrexed] (stock concentration (mM, diluted 1:100): 10) it is -3.39.
As for `CNCC[C@@H](Oc1ccccc1C)c1ccccc1` [Atomexetine hydrochloride] (stock concentration (mM, diluted 1:100): 8.7), the growth sensitivity score was 5.57 (active).
Same read-out and setting: as for `COCCOC(=O)C1=C(C)NC(C)=C(C(=O)OC(C)C)C1c1cccc([N+](=O)[O-])c1` (stereo unspecified) [Nimodipine] (stock concentration (mM, diluted 1:100): 10), the figure is 260 (active); as for `COCCCC/C(=N\OCCN)c1ccc(C(F)(F)F)cc1` [Fluvoxamine] (stock concentration (mM, diluted 1:100): 7.7), 9.45 (active).
As for `CC(C)Oc1ccc2c(=O)c(-c3ccccc3)coc2c1` [Ipriflavone] (stock concentration (mM, diluted 1:100): 10), the growth sensitivity score is 3.44 (active).
Turning to `Nc1ccn([C@H]2CC[C@@H](CO)O2)c(=O)n1` [Zalcitabine] (stock concentration (mM, diluted 1:100): 10), the growth sensitivity score is -0.86 (inactive).
Turning to `CN(C)CC[C@@H](c1ccc(Br)cc1)c1ccccn1` [Dexbrompheniramine maleate] (stock concentration (mM, diluted 1:100): 7.3), the growth sensitivity score was -0.16 (inactive).
On to `CCN(CC)CC1CCCCN1CC(=O)N1c2ccccc2C(=O)Nc2cccnc21` (stereo unspecified) [Otenzepad] (stock concentration (mM, diluted 1:100): 10), for which the growth sensitivity score is -1.89 (inactive).

A further assay deals with S. cerevisiae BY4741 (wild-type), vegetative growth in YPD. Described as above. The method in brief: as §1
As for `C/C=C1\[C@H]2C=C(C)C[C@]1(N)c1ccc(=O)[nH]c1C2` [Huperzine a] (stock concentration (mM, diluted 1:100): 10), the growth sensitivity score is -1.79 (inactive).
Turning to `C=CC[C@@H]1/C=C(\C)C[C@H](C)C[C@H](OC)[C@H]2O[C@@](O)(C(=O)C(=O)N3CCCC[C@H]3C(=O)O[C@H](/C(C)=C/[C@@H]3CC[C@@H](O)[C@H](OC)C3)[C@H](C)[C@@H](O)CC1=O)[C@H](C)C[C@@H]2OC` [Tacrolimus] (stock concentration (mM, diluted 1:100): 10), the growth sensitivity score was 12 (active).
On the same count and under the same terms, the figure for `O=c1ncc(F)c[nH]1` [5-Fluoro-2-Pyrimidone] (stock concentration (mM, diluted 1:100): 10) is -2.08; for `Cc1ccnc2c1NC(=O)c1cccnc1N2C1CC1` [Viramune] (stock concentration (mM, diluted 1:100): 10) it is -1.29 (inactive); for `Nc1nc(O)c2ncn(CCC(CO)CO)c2n1` [Penciclovir] (stock concentration (mM, diluted 1:100): 10) it is -0.88 (inactive).
Consider `CC(=O)CCCCn1c(=O)c2c(ncn2C)n(C)c1=O` [Pentoxifylline] (stock concentration (mM, diluted 1:100): 10), for which the growth sensitivity score is -0.51 (inactive).
As to `CC(=O)NCCCCCCNC(C)=O` [Hexamethylene bisacetamide] (stock concentration (mM, diluted 1:100): 10), the growth sensitivity score was 1.69 (inactive).
As to `CC(=O)NC[C@H]1CN(c2ccc(N3CCOCC3)c(F)c2)C(=O)O1` [Linezolide] (stock concentration (mM, diluted 1:100): 10), the growth sensitivity score is -1.67 (inactive).
The same measure, in the same setting: as for `CNCCCC12CCC(c3ccccc31)c1ccccc12` [Maprotilline hydrochloride] (stock concentration (mM, diluted 1:100): 10), the figure is 2.3 (active); as for `CC1(C)C[C@@H]1C(=O)N/C(=C\CCCCSC[C@H](N)C(=O)O)C(=O)O` [Cilastatin] (stock concentration (mM, diluted 1:100): 9.4), -0.97 (inactive).
For the molecule `CNCCCCOc1ccccc1Cc1ccccc1` [Bifemelane] (stock concentration (mM, diluted 1:100): 10), the growth sensitivity score is 3.54 (active).
On the same count and under the same terms, as for `Clc1ccc2c(c1)CCc1cccnc1C2=C1CCNCC1` [Desloratadine] (stock concentration (mM, diluted 1:100): 10), the figure is -0.47 (inactive); as for `O=c1cnn([C@@H]2O[C@H](CO)[C@@H](O)[C@H]2O)c(=O)[nH]1` [6-Azauridine] (stock concentration (mM, diluted 1:100): 10), 0.64 (inactive); as for `O=C(O[C@@H]1C[C@@H]2C[C@H]3C[C@H](C1)N2CC3=O)c1c[nH]c2ccccc12` [Dolasetron mesylate] (stock concentration (mM, diluted 1:100): 10.4), 0.44 (inactive).
Still for that read-out and setting: as for `CN(C)CCC=C1c2ccccc2COc2ccccc21` [Doxepin] (stock concentration (mM, diluted 1:100): 10), the figure is 1.16 (inactive); as for `C=C1/C(=C\C=C2/CCC[C@]3(C)[C@@H]([C@H](C)CCCC(C)(C)O)CC[C@@H]23)C[C@@H](O)C[C@@H]1O` [Calcitriol] (stock concentration (mM, diluted 1:100): 10), -0.32 (inactive).
As to `CN1CCCCC1CCN1c2ccccc2Sc2ccc([S+](C)[O-])cc21` (stereo unspecified) [Mesoridazine] (stock concentration (mM, diluted 1:100): 10), the growth sensitivity score was 66 (active).
Still for that read-out and setting: the figure for `CC(=O)Nc1ccc(CC(=O)O)cc1` [Actarit] (stock concentration (mM, diluted 1:100): 10) is -2 (inactive).
On the same count and under the same terms, as for `Cn1c(NCCN(CCO)CCCc2ccc([N+](=O)[O-])cc2)cc(=O)n(C)c1=O` [Nifekalant hydrochloride] (stock concentration (mM, diluted 1:100): 9.2), the figure is -0.07 (inactive); as for `COc1cc2nc(N(C)CCCNC(=O)C3CCCO3)nc(N)c2cc1OC` (stereo unspecified) [Alfuzosin] (stock concentration (mM, diluted 1:100): 10), -0.26 (inactive).
Same read-out and setting: as for `CCCc1c(OCCCCc2nnn[nH]2)ccc(C(C)=O)c1O` (stock concentration (mM, diluted 1:100): 10), the figure is 1.14 (inactive).
In the case of `COc1cc(CNC(=O)CCCC/C=C/C(C)C)ccc1O` [Capsaicin] (stock concentration (mM, diluted 1:100): 10), the growth sensitivity score was 3.2 (active).
Turning to `OC[C@H]1O[C@@H](n2cnc3c(N[C@H]4CCC[C@@H]4O)ncnc32)[C@@H](O)C1O` (stereo partly specified) (stock concentration (mM, diluted 1:100): 10), the growth sensitivity score was -0.79 (inactive).
Consider `CC(CCCCC(=O)Nc1ccc(C(F)(F)F)cc1)NCCc1cnc[nH]1` (stereo unspecified) (stock concentration (mM, diluted 1:100): 10), for which the growth sensitivity score is -0.06 (inactive).
The same measure, in the same setting: as for `COc1ccc2cc([C@H](C)C(=O)O)ccc2c1` [Naproxen sodium] (stock concentration (mM, diluted 1:100): 10), the figure is -0.72 (inactive); as for `CCC(=O)O[C@]1(C(=O)SCF)[C@H](C)C[C@H]2[C@@H]3C[C@H](F)C4=CC(=O)C=C[C@]4(C)[C@@]3(F)[C@@H](O)C[C@@]21C` [Fluticasone propionate] (stock concentration (mM, diluted 1:100): 10), -0.58 (inactive); as for `Cc1ccsc1C(=CCCN1CCC[C@@H](C(=O)O)C1)c1sccc1C` [Tiagabine hydrochloride] (stock concentration (mM, diluted 1:100): 9.1), 0.29 (inactive).
For `COc1cc(-c2ccc(=O)[nH]n2)ccc1OC(F)F` [Zardaverine] (stock concentration (mM, diluted 1:100): 11.7), the growth sensitivity score is 1.71 (inactive).
In the case of `Cc1nc(=O)c2cc(CN(C)c3ccc(C(=O)N[C@@H](CCC(=O)O)C(=O)O)s3)ccc2[nH]1` [Raltitrexed] (stock concentration (mM, diluted 1:100): 10), the growth sensitivity score is -0.14 (inactive).
Still for that read-out and setting: as for `CNCC[C@@H](Oc1ccccc1C)c1ccccc1` [Atomexetine hydrochloride] (stock concentration (mM, diluted 1:100): 8.7), the figure is 0.06 (inactive); as for `COCCOC(=O)C1=C(C)NC(C)=C(C(=O)OC(C)C)C1c1cccc([N+](=O)[O-])c1` (stereo unspecified) [Nimodipine] (stock concentration (mM, diluted 1:100): 10), 0.46 (inactive); as for `COCCCC/C(=N\OCCN)c1ccc(C(F)(F)F)cc1` [Fluvoxamine] (stock concentration (mM, diluted 1:100): 7.7), 2.43 (active).
Same read-out and setting: as for `CC(C)Oc1ccc2c(=O)c(-c3ccccc3)coc2c1` [Ipriflavone] (stock concentration (mM, diluted 1:100): 10), the figure is -0.15 (inactive); as for `Nc1ccn([C@H]2CC[C@@H](CO)O2)c(=O)n1` [Zalcitabine] (stock concentration (mM, diluted 1:100): 10), -1.35 (inactive).
Still for that read-out and setting: the figure for `CN(C)CC[C@@H](c1ccc(Br)cc1)c1ccccn1` [Dexbrompheniramine maleate] (stock concentration (mM, diluted 1:100): 7.3) is -1.48 (inactive).
With `CCN(CC)CC1CCCCN1CC(=O)N1c2ccccc2C(=O)Nc2cccnc21` (stereo unspecified) [Otenzepad] (stock concentration (mM, diluted 1:100): 10), the growth sensitivity score was -2.57.
